{"source": "PubChem BioAssay (NCATS)", "key": {"[1]": {"assay": "qHTS Screen of the MIPE 4.0 Collection Against Ewings Sarcoma (TC71) (AID 1259253); also: nearly all actives have a fitted effect of over 40% in size; also: potency is read from the fitted curve at half-maximal effect", "how_it_was_run": "(§1)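 After a 4 h attachment period in RPMI/5% FBS, cells were pin-dosed with test compounds; DMSO served as negative and 9.2 uM bortezomib (final) as positive control. Luminescent CellTiter-Glo signal at 48 h defined viability.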"}, "[2]": {"assay": "qHTS Screen of the MIPE 4.0 Collection Against Ewings Sarcoma (TC32) (AID 1259256)", "how_it_was_run": "as §1"}, "[3]": {"assay": "qHTS Screen of the MIPE 4.0 Collection Against Ewings Sarcoma (EW8) (AID 1259255)", "how_it_was_run": "as §1"}, "[4]": {"assay": "Identifying Small Molecule Inhibitors of Pancreatic Cancer Stem Cells (SN12C, Adherent) (AID 1259358)", "how_it_was_run": "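Adherent (2D) versus sphere (3D) formats; spheres generated 14 d in SCM beforehand. Compound transferred by pin tool after 4 h, 48 h incubation, CellTiter-Glo endpoint.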"}, "[5]": {"assay": "qHTS assay to identify small molecule inhibitors of chordoma cells - UCH-1 (AID 1259355)", "how_it_was_run": "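Seed 800 cells per well; incubate overnight at 37 C, 5% CO2. Add test compounds (15 concentrations), then the auranofin–topoisomerase-agent combination. Incubate 48hr, add CellTiter-Glo, wait 30min, read luminescence.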"}, "[6]": {"assay": "qHTS assay to identify small molecule inhibitors of chordoma cells - UCH-2 (AID 1259356)"}, "[7]": {"assay": "Identifying Small Molecule Inhibitors of Pancreatic Cancer Stem Cells (Panc1, Spheroid) (AID 1259359)", "how_it_was_run": "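Monolayer and spheroid cultures are compared. Spheroids form over 14 days in stem cell medium on hydrogel-coated low-attachment plates, then are exposed to compound for 48 h before CellTiter-Glo luminescence.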"}}, "note": "Several values for one entry are separate records, joined by “and”; a condition that tells them apart may be missing. Identical values can stand only once. Inconclusive results are not listed. A call without a number means that no potency is given here. The source holds several records for some structures; these can differ, active in one and inactive in another. Activity calls are given as the source filed them. Calls follow the shape of the dose curve; as a rule, active = well fitted curve in the direction sought with a large enough effect; inconclusive = small, poorly fitted or top-dose-only effect, or another doubt; inactive = no such curve, though single readings can be large; an effect the other way counts as inactive or inconclusive."}
{"smiles": "CCn1c(-c2nonc2N)nc2cnc(Oc3cccc(NC(=O)c4ccc(OCCN5CCOCC5)cc4)c3)cc21", "values": [{"measurement": "Potency", "setting": "[1]", "result": "13.2 µM (active)"}, {"measurement": "Potency", "setting": "[2]", "result": "5.9 µM (active)"}]}
{"smiles": "CCOc1ccn(-c2ccc(F)cc2)c(=O)c1C(=O)Nc1ccc(Oc2ccnc(N)c2Cl)c(F)c1", "values": [{"measurement": "Potency", "setting": "[2]", "result": "23.5 µM (active)"}]}
{"smiles": "Nc1ncnc2nc(-c3ccc(N4CCOCC4)nc3)cc(-c3cccc(Br)c3)c12", "values": [{"measurement": "Potency", "setting": "[1]", "result": "20.9 µM (active)"}, {"measurement": "Potency", "setting": "[3]", "result": "33.2 µM (active)"}, {"measurement": "Potency", "setting": "[4]", "result": "inactive"}]}
{"smiles": "C[C@]1(c2nc3c(C(N)=O)cccc3[nH]2)CCCN1", "values": [{"measurement": "Potency", "setting": "[1]", "result": "inactive"}, {"measurement": "Potency", "setting": "[3]", "result": "inactive"}, {"measurement": "Potency", "setting": "[2]", "result": "18.7 µM (active)"}, {"measurement": "Potency", "setting": "[4]", "result": "inactive"}]}
{"smiles": "Cn1c(=O)c(F)c(Nc2ccc(I)cc2F)c2c(=O)n(C[C@@H](O)CO)cnc21", "values": [{"measurement": "Potency", "setting": "[1]", "result": "inactive"}, {"measurement": "Potency", "setting": "[2]", "result": "inactive"}, {"measurement": "Potency", "setting": "[4]", "result": "418 nM (active)"}]}
{"smiles": "CN([C@@H](Cc1ccc(OS(=O)(=O)c2cccc3cnccc23)cc1)C(=O)N1CCN(c2ccccc2)CC1)S(=O)(=O)c1cccc2cnccc12", "values": [{"measurement": "Potency", "setting": "[4]", "result": "inactive"}]}
{"smiles": "NNCCc1ccccc1", "values": [{"measurement": "Potency", "setting": "[1]", "result": "20.9 µM (active)"}, {"measurement": "Potency", "setting": "[3]", "result": "9.35 µM (active)"}, {"measurement": "Potency", "setting": "[2]", "result": "11.8 µM (active)"}, {"measurement": "Potency", "setting": "[5]", "result": "inactive"}, {"measurement": "outcome", "setting": "[6]", "result": "inactive"}]}
{"smiles": "NC(=O)c1cnccn1", "values": [{"measurement": "Potency", "setting": "[1]", "result": "inactive"}, {"measurement": "Potency", "setting": "[3]", "result": "inactive"}, {"measurement": "Potency", "setting": "[2]", "result": "inactive"}, {"measurement": "Potency", "setting": "[5]", "result": "inactive"}, {"measurement": "outcome", "setting": "[6]", "result": "inactive"}]}
{"smiles": "Cn1cnc2c(F)c(Nc3ccc(Br)cc3Cl)c(C(=O)NOCCO)cc21", "values": [{"measurement": "Potency", "setting": "[1]", "result": "16.6 µM (active)"}, {"measurement": "Potency", "setting": "[2]", "result": "20.9 µM (active)"}, {"measurement": "Potency", "setting": "[4]", "result": "1180 nM (active)"}]}
{"smiles": "CC(C)c1onc(-c2c(Cl)cccc2Cl)c1COc1ccc(/C=C/c2cccc(C(=O)O)c2)c(Cl)c1", "values": [{"measurement": "Potency", "setting": "[7]", "result": "18.7 µM (active)"}]}
{"smiles": "COc1ccc([C@@H]2CC(=O)c3c(O)cc(O[C@@H]4O[C@H](CO[C@@H]5O[C@@H](C)[C@H](O)[C@@H](O)[C@@H]5O)[C@@H](O)[C@H](O)[C@@H]4O)cc3O2)cc1O", "values": [{"measurement": "Potency", "setting": "[3]", "result": "inactive"}, {"measurement": "Potency", "setting": "[2]", "result": "inactive and 23.5 µM (active)"}]}
{"smiles": "NCCCC(N)(C(=O)O)C(F)F", "note": "(stereo not given)", "values": [{"measurement": "Potency", "setting": "[1]", "result": "inactive"}, {"measurement": "Potency", "setting": "[3]", "result": "inactive"}, {"measurement": "Potency", "setting": "[2]", "result": "inactive"}, {"measurement": "Potency", "setting": "[5]", "result": "inactive"}, {"measurement": "outcome", "setting": "[6]", "result": "inactive"}]}
